Bioassay records as filed in PubChem.
NALP1 yeast inh: inhibitors of NALP1 inflammasome in yeast | inhibition, % at 10 µM | actives 0.61% (n = 280,000) | S. cerevisiae NALP1/ASC/caspase-1 growth, X-gal OD620, 72 h; in the data active = inhibition mostly above about 24%, no sharp cut-off; inactive = mostly below about 32%
HSP90 refold inh: HSP90 refolding inhibition in rabbit reticulocyte lysate. luciferase refolding luminescence, 3 h. inhibition, % at 5.6 µM. actives 0.91% (n = 290,000);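 active = inhibition above the screen-wide mean plus 3 SD, computed separately per campaign, cut at about 16% in these data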;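 also: inhibitors lower the luminescence because luciferase stays unfolded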
HSF1 activator: increases HSF-1 driven luciferase reporter signal | activation, % at 9 µM | NIH3T3-HGL HSF-1 luciferase reporter, MG132, 8 h; 100% = twice DMSO control signal | actives 1.7% (n = 300,000);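 active = mean replicate activation of at least 50% with a set share of replicates each reaching 50%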
p-CIP stab down: lowers stability of the mouse p/CIP coactivator protein | AID 1984 | F442A p/CIP-EGFP cells, EGFP fluorescence, 16 h | actives 0.01% (n = 290,000) | decrease of EGFP signal, % at 10 µM;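 active = EGFP signal decrease of at least 30% at 10 µM or well 3 SD below plate mean, unless failing retest; inactive = the rest, including hits failing retest or dose response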
Hsp70 act: transcriptional activators of Hsp70; HeLa Hsp70 promoter luciferase reporter, luminescence; scaled: vehicle 0, proteasome-inhibitor control 100%; activation, % at 10 µM; actives 0.04% (n = 200,000);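 active = activation above the mean across all tested compounds plus 3 SD, cutoff set per campaign, cut at about 5.5% in these data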
HSF1 inhib: HSF1 inhibition; NIH3T3-HGL HSE-luciferase, MG132-induced, luminescence 8 h; active compounds read low; activity change, negative = inhibition, % at 7.5 µM (by protocol); actives 0.77% (n = 300,000); AID 2098;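 active = more than half of replicate wells show activity change below -50%, luminescence cut by over half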;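 also: luciferase reports HSF-1 transcriptional activity via heat shock element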
Each line names hits and unclear results; the compound was inactive in the other large screens. In the library only some 3.8% were active in any assay of this set; here they are far more common.

Cc1c(C(=O)N2CCN(c3cccc(Cl)c3)CC2)cccc1[N+](=O)[O-]	none
Nn1cnnc1N/N=C/c1ccc(F)cc1	HSF1 activator 55 (no result: Hsp70 act)
O=[N+]([O-])c1cc(Cl)ccc1-c1nc(-c2ccncc2)no1	none
CCCc1nnc(NC(=O)CS(=O)(=O)c2ccc(C)cc2)s1	none (no result: Hsp70 act)
CCC(C)(C)c1ccc(OC(=O)c2cccnc2Cl)cc1	HSF1 activator 59.1 (no result: Hsp70 act)
O=C(Nc1ccncc1)Nc1ccc(Cl)cc1Cl	NALP1 yeast inh 30.4 (no result: Hsp70 act)
COc1ccc(NC(=O)C#Cc2ccccc2)cc1	HSF1 activator 54.2 (no result: Hsp70 act)
O=c1[nH]c2cccnc2n1Cc1ccccc1	NALP1 yeast inh 41
O=C(CN1CCCc2ccccc21)NCCc1ccc(Cl)cc1	none
Cn1c(SCCN2CCCC2)nnc1C1CCN(S(=O)(=O)c2cccc(F)c2)CC1	none (no result: Hsp70 act)
Cn1cccc1C(=O)NC(=O)COC(=O)c1cc(Cl)ccc1[N+](=O)[O-]	none (no result: Hsp70 act)
COc1cc(/C=N/Nc2nc3ccccc3[nH]2)ccc1O	HSF1 activator 344.4
COc1ccc(C(=O)Nc2ccccc2)cc1NC(=O)c1ccc([N+](=O)[O-])cc1	none (no result: Hsp70 act)
Cc1nn(-c2ccccc2)c(Cl)c1C(=O)N1CCN(c2ncnc3c2cnn3-c2ccccc2)CC1	HSF1 inhib -77
CC1CCN(C(=O)CCNC(=O)c2ccccc2Cl)CC1	none (no result: Hsp70 act)
Cc1ccc(C)c(C(=O)CN2C3=NCCCN3c3ccccc32)c1	NALP1 yeast inh 33.3 (no result: HSF1 activator, HSF1 inhib)
CCCNc1nc(Nc2ccc(C)cc2)nc(N2CCCC2)n1	NALP1 yeast inh 42.3
COc1ccc(NC(=S)N(CCN(C)C)C(C)c2ccco2)cc1Cl (stereo not drawn)	none
CC(=O)Nc1cccc(C(=O)OCC(=O)c2ccccc2Cl)c1	HSF1 activator 84.8
Cc1ccnc(NS(=O)(=O)c2ccc(NC(=O)c3snnc3C)cc2)n1	none (no result: Hsp70 act)
Cc1ccc(CCNC(=O)c2cc(S(=O)(=O)N3CCCCC3)c[nH]2)cc1	none (no result: Hsp70 act)
COc1ccccc1NC(=S)N(Cc1ccco1)Cc1cc2cc(C)ccc2[nH]c1=O	HSF1 activator 99.5
O=c1c2c3c(sc2nc(NCCO)n1Cc1ccco1)CCCCC3	HSF1 inhib -56.7
CC1(C)Cc2nc3scc(NC(=O)c4ccccc4)c3cc2CO1	none (no result: Hsp70 act)
Cc1[nH]c2ccccc2c1C(=O)/C=C/c1ccccc1Cl	HSF1 activator 113.0
CCCCn1c(N)c(N(CC(C)C)C(=O)CC2CCCCC2)c(=O)[nH]c1=O	none (no result: NALP1 yeast inh, HSP90 refold inh, p-CIP stab down, Hsp70 act)
COc1ccc(CNS(=O)(=O)c2cc(CN3C(=O)c4cccnc4C3=O)ccc2OC)cc1	HSF1 activator 61 (no result: Hsp70 act)
Cc1ccc(Cn2c(=N)c(C(=O)NC3CCCCC3)cc3c(=O)n4ccccc4nc32)cc1	none (no result: Hsp70 act)
Cc1ccc2nc(NC(=O)/C=C/c3ccc4c(c3)OCO4)sc2c1	none
CC(C)NCCCCOc1ccc(Br)cc1Cl	NALP1 yeast inh 28
COc1cc(C(=O)N2CCN(c3ccccc3)CC2)c([N+](=O)[O-])cc1OC	none
O=C(COc1ccc(Br)cc1)Nc1ccc(CN2CCOCC2)cc1	none (no result: Hsp70 act)
COc1ccc(-c2ccc(C(=O)O)o2)c([N+](=O)[O-])c1	none
CCN1CCN(C(=O)c2ccc3c(Cl)c4c(nc3c2)CCCC4)CC1	HSF1 activator 114.3 (no result: Hsp70 act)
C/C(N)=C(/C#N)C(=O)COC(=O)[C@@H](NC(=O)c1ccccc1Cl)C(C)C	none
CN1CCc2cccc3c2[C@H]1Cc1ccc(O)c(O)c1-3	NALP1 yeast inh 100.6
O=C(NCc1ccccc1Cl)C1CCN(S(=O)(=O)N2CCCC2)CC1	HSF1 inhib -68.7 (no result: Hsp70 act)
CC(NC(N)=O)C(=O)Nc1ccc(Cl)c(S(=O)(=O)Nc2ccc(Br)cc2)c1 (stereo not drawn)	none
CC(C)C(C(=O)Nc1nccs1)N1C(=O)c2ccccc2C1=O (stereo not drawn)	NALP1 yeast inh 28.5
Cc1ccc(SCC(=O)O/N=C(\N)c2ccc([N+](=O)[O-])cc2)cc1	none
Oc1ccccc1-c1nnc(COc2ccc(Cl)cc2Cl)o1	none
CCCCN(C(=O)COC(=O)COc1c(C)cc(C)cc1C)c1c(N)n(CCC)c(=O)[nH]c1=O	HSF1 inhib -68.6 (no result: NALP1 yeast inh, HSP90 refold inh, p-CIP stab down, Hsp70 act)
Cc1cc(/C=N/NC(=O)c2ccncc2)c(C)n1-c1ccccc1	none
N=c1c(C(=O)NC2CCCC2)cc2c(=O)n3ccccc3nc2n1Cc1ccccc1	HSF1 inhib -91.2 (no result: Hsp70 act)
O=C(Nc1ccc2oc(-c3ccccc3)nc2c1)C1CCCO1 (stereo not drawn)	HSF1 activator 73.2
CCOc1ccc2[nH]c(=O)c(CN(CC3COCCO3)C(=O)c3ccco3)cc2c1 (stereo not drawn)	none (no result: HSP90 refold inh, Hsp70 act)
COc1ccccc1/C=N/NC(=Nc1ccc(C)cc1)c1nc2ccccc2s1	none
O=C(Nc1c(C(=O)c2ccccc2)oc2ccccc12)c1cc(-c2ccccc2O)n[nH]1	HSF1 activator 66
C#CCOCCOCCOCCNc1nc(N2CCN(C(=O)C([C@@H](C)CC)n3cc(C(N)CO)nn3)CC2)nc(N2CCN(C(=O)[C@H](CCC(=O)O)n3cc(C(N)[C@H](C)CC)nn3)CC2)n1 (stereo partly drawn)	none (no result: HSP90 refold inh, Hsp70 act)
C=CCn1c(C)nnc1SCC(=O)Nc1nc(C)c(C(=O)N(C)C)s1	HSF1 inhib -75.8 (no result: Hsp70 act)
CC(=O)c1ccc(C(=O)NC2CCCN(Cc3ccccc3F)C2)s1 (stereo not drawn)	none (no result: Hsp70 act)
CCCc1nnc(NC(=O)c2nc(S(=O)(=O)Cc3cccc(C)c3)ncc2Cl)s1	HSF1 inhib -60 (no result: Hsp70 act)
CCC(=O)Nc1cccc(NC(=S)NC(=O)c2ccc(Cl)cc2)c1	HSF1 activator 64
COc1ccc(C(=O)c2coc3ccc(O)c(CN4CCOCC4)c23)cc1	none
COc1ccc(C(=O)n2nc(C#N)c(C#N)c2N)cc1	NALP1 yeast inh 37.0 (no result: Hsp70 act)
CC(=O)Nc1ccc(S(=O)(=O)NC2(C(F)(F)F)NC(=O)N(c3ccc(C)cc3)C2=O)cc1 (stereo not drawn)	none (no result: Hsp70 act)
Oc1ccc2ccccc2c1C=Nc1ccccc1-c1nc2ccccc2[nH]1	HSF1 activator 59.2
Oc1ccccc1N=Nc1nc(-c2ccccc2)c(-c2ccccc2)[nH]1	HSF1 activator 71
COc1cc(/C=N/Nc2cc(C)nc(N)n2)ccc1O	none (no result: Hsp70 act)
Cc1c(CN2CCCC(C(=O)c3cccc(OC(C)C)c3)C2)c(=O)n(-c2ccccc2)n1C (stereo not drawn)	none
C=CCn1c(C)cc(C(=O)CSc2nc(N)cc(N)n2)c1C	HSF1 activator 65.9
COc1ccc(Cn2cc3c(-c4ccc(F)cc4)nnc-3c3cc(OC)c(OC)cc32)cc1	none (no result: HSF1 activator, HSF1 inhib)
CCN(CC)S(=O)(=O)c1ccc(N2CCc3ccccc3C2)nc1	HSF1 activator 72.7 (no result: Hsp70 act)
O=C(NN=C(c1ccccc1)c1ccccn1)c1ccccc1	none (no result: NALP1 yeast inh, HSP90 refold inh, p-CIP stab down, Hsp70 act)
c1ccc(-c2cn3c(n2)SCC3)cc1	none
Cc1nc(CN2CCN(Cc3nc(C(c4ccccc4)c4ccccc4)no3)CC2)cs1	HSF1 activator 69
Cc1nc(C)c(C(=O)Nc2ccc(Oc3ccccc3)cc2)o1	none (no result: NALP1 yeast inh)
O=C(Nc1cccc(Cl)c1)N1CCN(c2ncccn2)CC1	none
